Hits are enriched below; roughly 2.3% of the tested compounds scored in any of these assays.
TWEAK-Fn14 inh: inhibitors of TWEAK-Fn14 interaction signaling. inhibition, % at 10 µM. actives 2% (n = 360,000). TWEAK-stimulated Fn14 reporter cells, luciferase luminescence, 8 h; in the data active means inhibition above about 50%
CF NFkB inh: blocks PAF-induced NF-kB reporter in cystic fibrosis cells | KKLEB NF-kB-GFP reporter, GFP fluorescence overnight | inhibition, % at 5 µM | actives 0.86% (n = 360,000);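 active means at least 50% inhibition at 5 µM, scaled per plate between neutral and stimulator controls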;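 further: PAF is a Pseudomonas aeruginosa culture filtrate used as stimulus; plate controls were PAF-stimulated DMSO wells for no effect and unstimulated DMSO wells for full effect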
LGR2 inh: inhibitors of bursicon-induced Drosophila LGR2 receptor cAMP signaling. HEK293 LGR2, CRE-luciferase, bursicon-stimulated, 4 h. actives 0.35% (n = 380,000). inhibition, % at 9.99 µM;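 active means drop in luminescence signal, shown as inhibition above about 50% in the replicate tests, limit read from the data, passing the limit was not always enough; inconclusive means probably only some replicates passing the limit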;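 further: agonist challenge used bursicon conditioned medium at about half maximal strength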
KKLEB tox: counter-screen for CF NF-kB inhibitors: cytotoxicity. AID 602141. activity change (cytotoxicity), % at 5 µM. actives 0.36% (n = 360,000). KKLEB CF airway cells viability, ATPlite luminescence, overnight; hits give low values; cells stimulated with P. aeruginosa culture filtrate;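 active means corrected activity change at or below -50% at 5 µM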
HIF-2a inh: HIF-2a inhibition. actives 0.72% (n = 360,000). 786-0 RCC cells HIF-2a reporter, luciferase luminescence, overnight. inhibition, % at 18.8 µM. AID 624352;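 active means inhibition of the luminescence signal of 40% or more relative to plate controls, in a single-dose primary screen at 18.75 µM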
iPSC survival up: increases survival of single human iPS cells | hiPSC single-cell survival, ATPlite luminescence; 100% = ROCK inhibitor wells, 0% = DMSO | survival enhancement, % at 20 µM | actives 0.044% (n = 360,000) | AID 602274; in the data active means survival enhancement above about 18%;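 further: cells exposed to compounds for 16 hours before the ATP read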
An asterisk follows results filed as active; ? = inconclusive; . = no result given.

SMILES	TWEAK-Fn14 inh	CF NFkB inh	LGR2 inh	KKLEB tox	HIF-2a inh	iPSC survival up
CCCc1c(C(=O)OCC)[nH]c2c1C(=O)CCC2	3.3	1.4	0.3	2.1	-6.4	-1.0
COc1ccc(C)cc1S(=O)(=O)n1c([N+](=O)[O-])cnc1C	86.7*	-3.4	-0.2	9.2	17.3	0.5
O=C(NCC[C@H]1CC[C@@H](NS(=O)(=O)c2ccccc2)[C@H](CO)O1)c1ccccc1F	.	.	1.0	.	.	.
C[C@@H]1CN([C@@H](C)CO)C(=O)c2cc(NC(=O)CCCN(C)C)ccc2O[C@@H](C)CCCCO[C@@H]1CN(C)S(=O)(=O)c1ccc(F)cc1	.	.	4.6	.	.	.
CC1CC2C3CCC4=CC(=O)C=CC4(C)C3(F)C(O)CC2(C)C1(O)C(=O)CO (stereo not drawn)	1.6	77.4*	-14.4	49.2	25.2	-0.8
COc1ccc(S(=O)(=O)/N=C2\C=C(Nc3ccc(O)cc3)C(=O)c3ccccc32)cc1	101.5*	100.7*	100.7*	-73.8*	1.2	-0.5
O=C(c1ccccc1)N1CC2(C1)[C@@H](c1ccccc1)[C@H](CO)N2CC1CC1	.	.	16.9	.	.	.
C=CCn1c(C)cc(C(=O)CSc2nnc3c(Cl)cc(Cl)cn23)c1C	26.4	-6.2	-11.8	-69.7*	-14.3	4.3
COc1ccc(C(=O)N2CCNC(=O)C2CC(=O)Nc2ccc(C)cc2)cc1 (stereo not drawn)	54.7*	12.7	14.8	0.9	20.0	-0.2
Cc1ccc(CSc2nnc(SCC(=O)N/N=C/c3ccc(C(=O)O)cc3)s2)cc1	69.4*	6.2	66.9*	5.6	-58.9	-0.8
Cc1ccc(C(=O)O/N=C(\N)c2ccccn2)cc1C	99.0*	0.9	97.5*	-11.9	-5.6	-0.8
COc1ccc(NC(=O)N(C)C[C@H]2OCCCC[C@H](C)Oc3ccc(NC(=O)Nc4c(C)noc4C)cc3C(=O)N([C@@H](C)CO)C[C@@H]2C)cc1	.	.	4.3	.	.	.
Cc1c(-c2ccccc2)oc2c(C(=O)N3CCN(c4ccccc4F)CC3)cccc2c1=O	54.1*	40.6	-8.9	5.8	26.5	0.7
CC(C)C[C@]1(c2ccccc2)ON(c2ccccc2C(F)(F)F)C1=O	-11.4	-8.2	-5.1	5.4	25.0	4.1
N#Cc1nc(NCC(F)F)nc(Nc2cc(F)cc(F)c2)n1	91.8*	73.1*	27.0	19.6	7.7	-1.0
Cc1cc(/C=N/NC(=O)c2cccs2)c(C)n1-c1ccccc1	79.8*	-23.3	.	-26.5	-35.4	-5.6
O=c1cc(-c2ccccc2Cl)oc2c(NS(=O)(=O)c3cc(Cl)cc(Cl)c3O)ccc(O)c12	65.1*	43.9	.	-15.2	0.4	-1.4
C[C@@H]1CN([C@H](C)CO)C(=O)c2cc(C#CC3CCCC3)cnc2O[C@H]1CN(C)C(=O)C1CCCCC1	.	.	-5.1	.	.	.
C[C@H](CO)N1C[C@H](C)[C@H](CN(C)Cc2ccc(C(F)(F)F)cc2)Oc2c(NC(=O)c3cnccn3)cccc2C1=O	.	.	-6.6	.	.	.
COC(=O)c1cc(S(=O)(=O)NCCc2ccc(C)cc2)c[nH]1	1.9	0.7	-3.5	6.9	19.3	-1.0
O=C(O)c1cccc(-n2cccc2/C=C2/NC(=O)N(c3ccc(Cl)cc3)C2=O)c1	45.6	-4.6	-10.2	8.1	-4.6	-3.3
Cc1csc2ncnc(N3CCN(C(=S)Nc4ccc(F)cc4F)CC3)c12	54.5*	32.6	41.5	-5.0	23.9	-0.6
c1ccc(COc2cccc(-c3cc4nc(NCCCn5ccnc5)ccn4n3)c2)cc1	12.2	-15.9	80.4*	-9.7	-37.8	8.0
COc1ccc(C(=O)c2ccc(Cl)cc2)cc1	-27.8	3.6	.	-12.7	-155.0	0.6
O=C(Nc1cccnc1)c1ccc(Cl)c(S(=O)(=O)N2CCc3ccccc32)c1	23.2	-4.3	26.9	-4.7	19.1	0.8
SMILES	TWEAK-Fn14 inh	CF NFkB inh	LGR2 inh	KKLEB tox	HIF-2a inh	iPSC survival up
Cc1cccc(Nc2nc(N)c([N+](=O)[O-])c(N3CCN(C)CC3)n2)c1	-19.4	6.2	-5.3	-4.3	7.3	-0.5
Cc1cccc(OCCN2C(=O)C(=O)c3cc(C)ccc32)c1	-30.2	53.5*	-21.0	-14.1	-78.7	0.4
C[C@H]1CCCCO[C@@H](CN(C)Cc2ccc(C(=O)O)cc2)[C@@H](C)CN([C@@H](C)CO)C(=O)c2cc(NC(=O)Nc3ccc(C(F)(F)F)cc3)ccc2O1	.	.	2.6	.	.	.
Cc1cc(C)nc(SC2=CS(=O)(=O)c3ccccc32)n1	53.3*	29.8	.	-4.4	-3.7	-3.0
O=C(C1CCCC1)N1CC2(C1)[C@H](c1ccccc1)[C@@H](CO)N2Cc1cncnc1	.	.	-2.7	.	.	.
COc1ccc(S(=O)(=O)N2CCC(NC(=O)C3CCCCC3)CC2)cc1	80.4*	-10.0	-11.1	1.3	5.5	0.1
COc1cc(/C=N/NC(=O)c2ccc(COc3cc(C)ccc3C(C)C)cc2)cc(OC)c1O	33.0	-3.6	-40.3	2.4	69.0*	1.4
Cc1cc(-c2ccc(C)c(S(=O)(=O)N3CC(=O)Nc4ccccc43)c2)on1	92.1*	-26.7	-15.8	2.5	5.5	0.0
O=C(C[C@@H]1CC[C@@H]2[C@H](COC[C@@H](O)CN2Cc2ccccc2)O1)N[C@H]1CCN(Cc2ccccc2)C1	.	.	4.9	.	.	.
CCOc1cccc(C(=O)Nc2ccc3ccccc3c2)c1	51.8*	0.3	65.9*	-22.4	-76.4	-0.7
CCOc1ccc2nc(NC(=O)COC)sc2c1	30.4	7.5	.	2.3	-133.2	-0.4
O=C(CN1C(=O)/C(=C2\SC(=S)N(C3CCS(=O)(=O)C3)C2=O)c2ccccc21)Nc1ccccc1 (stereo not drawn)	36.2	52.8*	37.8	-5.9	4.6	-1.1
CN(C)CCNc1ccc(CO)c2sc3ccc(O)cc3c(=O)c12	-89.8	-188.6	.	8.3	49.8*	-6.0
CCCC(=O)Nc1ccc2c(c1)OC[C@H](C)N(Cc1ccccc1)C[C@H](C)[C@H](OC)CN(C)C2=O	.	.	0.0	.	.	.
O=C(CCN1N=C(c2ccccc2)CCC1=O)NCC1COc2ccccc2O1 (stereo not drawn)	74.7*	-4.4	2.5	3.7	13.9	0.3
Cc1cc(C(=O)C(C)OC(=O)c2ccc(NC(=O)CC#N)cc2)c(C)n1-c1ccccc1 (stereo not drawn)	64.0*	-13.1	12.4	13.7	5.5	-0.4
C[C@H](CO)N1C[C@H](C)[C@H](CN(C)C(=O)c2ccncc2)Oc2ncc(C#C[C@@H](C)O)cc2C1=O	.	.	4.6	.	.	.
CC1CCC(C(C)C)C(OC(=O)C[n+]2cc(-c3ccc(Cl)cc3)n3c2CCC3)C1 (stereo not drawn)	18.3	20.2	32.7	-24.9	-8.9	-0.5
COCC#Cc1ccc([C@@H]2[C@@H](CO)N3C(=O)CN(C(=O)C4CCCC4)C[C@H]23)cc1	.	.	0.2	.	.	.
O=S(=O)(c1ccccc1F)N1CC[C@@H]2[C@H](CO)Nc3ccc(-c4cccc(F)c4)cc3[C@@H]21	.	.	-8.6	.	.	.

Screening results deposited in PubChem by several laboratories.
